Results filed as inconclusive are left out. Calls of active or inactive are those of the source. How the source made its calls, unless noted: active means hit-call score of the fitted dose curve at least 0.9, where 1 is the maximum; inactive means score below 0.9.

Test [1] is described as follows: BSK_BT_PBMCCytotoxicity: PBMC Cytotoxicity Assessment in the BioMAP Diversity Plus: BT Assay (AID 2284225).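 Further: PBMC viability measured by Alamar Blue dye reduction fluorescence.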 The settings on record: primary human B cells with PBMC. In a few lines:
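PBMC (75,000/well) pretreated with compound 1 h, then activated with SEB and TSST-1 (20 ng/mL each final), incubated 90 h; Alamar Blue added 6 h, fluorescence read at 546/580 nm. Fitted relative to DMSO.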

Read-out in test [2]: Secreted IgG (sIgG), gene 3500
Briefly: BSK_BT_sIgG: BioMAP Diversity Plus: BT Assay for Secreted IgG (sIgG) Biomarker Activity (AID 2284226). The conditions noted are these: primary human B cells with PBMC. In a few lines: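 Human B cell plus PBMC co-culture; secreted IgG measured by ELISA 24 h after chemical dosing. Response fitted in positive direction relative to DMSO baseline.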

A short description of test [3]: BSK_BT_Bcell_Proliferation: Viability Assessment in the BioMAP Diversity Plus: BT Assay for B cell Proliferation (AID 2284227). The settings on record: primary human B cells with PBMC. Put shortly: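 Human B cell/PBMC co-culture; test chemical added; 72 h; TCA fix (10%), 0.1% SRB stain, A560 for total protein as a proliferation read-out; positive-direction fit vs DMSO baseline.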

Read-out in test [4]: Interleukin 6 (IL6), IL6 (gene 3569)
Briefly: BSK_BT_xIL6: BioMAP Diversity Plus: BT Assay for Interleukin 6 (IL6) Biomarker Activity (AID 2284228). The settings on record: primary human B cells with PBMC. In a few lines: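 B cells and peripheral blood mononuclear cells (human primary co-culture) were dosed with chemical, and after 24 h IL-6 released into the medium was measured by Luminex xMAP. Responses were analysed as gain of signal over DMSO control.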

Read-out in test [5]: Interleukin 17A (IL17A), IL17A (gene 3605)
The test is described as follows: BSK_BT_xIL17A: BioMAP Diversity Plus: BT Assay for Interleukin 17A (IL17A) Biomarker Activity (AID 2284229). The conditions noted are these: primary human B cells with PBMC. In a few lines: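 Secreted IL-17A was the measured endpoint, read by Luminex xMAP multiplex in supernatants of a human B cell/PBMC co-culture harvested 24 h after chemical dosing. Signal increase relative to DMSO defined activity.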

Read-out in test [6]: Tumor necrosis factor (Homo sapiens) (UniProt P01375)
The test is described as follows: BSK_BT_xTNFa: BioMAP Diversity Plus: BT Assay for Tumor necrosis factor alpha (TNF-alpha) Biomarker Activity (AID 2284230). The settings on record: primary human B cells with PBMC. In a few lines: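 Read-out: Luminex xMAP quantitation of secreted TNF-alpha from a B cell/PBMC co-culture 24 h after compound addition. Signal analysed relative to DMSO vehicle, positive fitting direction.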

Read-out in test [7]: Vascular cell adhesion molecule 1 (VCAM1), VCAM1 (gene 7412)
Briefly: BSK_MyoF_VCAM1: BioMAP Diversity Plus: MyoF Assay for Vascular cell adhesion molecule 1 (VCAM1) Biomarker Activity (AID 2284231). The settings on record: primary human lung fibroblasts. Put shortly: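 ELISA read-out of VCAM-1 on human lung fibroblasts 24 h after chemical treatment, with positive-direction curve fitting relative to DMSO controls. Parallel cultures were stained with sulforhodamine B for total protein to flag overt cytotoxicity.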

Read-out in test [8]: Collagen I, COL1A1 (gene 1277)
Briefly: BSK_MyoF_CollagenI: BioMAP Diversity Plus: MyoF Assay for Collagen I Biomarker Activity (AID 2284238). The settings on record: primary human lung fibroblasts. Put shortly:
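Lung fibroblasts (human primary) dosed, 24 h; Collagen I by ELISA; positive-direction fit vs DMSO control. Parallel SRB total-protein staining (0.1% SRB, 10% TCA fixation, 560 nm) flags overt cytotoxicity.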

Read-out in test [9]: Collagen III, COL3A1 (gene 1281)
The test is described as follows: BSK_MyoF_CollagenIII: BioMAP Diversity Plus: MyoF Assay for Collagen III Biomarker Activity (AID 2284239). The settings on record: primary human lung fibroblasts. In a few lines: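 ELISA read-out of collagen III from human lung fibroblasts after 24 h of chemical treatment. The DMSO control served as negative control and baseline, with values fitted in the positive direction.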

Test [10] is described as follows: CCTE_Mundy_HCI_hNP1_Casp3_7: CCTE's Caspase-Glo 3/7 Assay in human neuroprogenitor cells for Apoptosis, Mundy Lab (AID 2284240). In a few lines:
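Luminescent caspase-3/7 readout, 26.5 h post-dose, in human neural progenitor cells from WA09 embryonic stem cells. Cells grew 40–44 h at 37 °C, 5% CO2 before chemical addition. Activity analysed as signal increase over DMSO baseline.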

A short description of test [11]: CCTE_Mundy_HCI_hNP1_CellTiter: CCTE's Cell Titer-Glo 2 Assay in human neuroprogenitor cells for Viability, Mundy Lab (AID 2284241; active means hit-call score of the fitted dose curve at least 0.9, where 1 is the maximum). Put shortly:
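Viability read as luminescent ATP content (CellTiter-Glo, 30 min room temperature) twenty-four hours after dosing, relative to DMSO. Cells: WA09-derived hNP1 neuroprogenitors on poly-L-ornithine/laminin, plated 40 to 44 hours before chemical.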

Chain of Tumor necrosis factor (Homo sapiens) (P01375 whole entry, looked up): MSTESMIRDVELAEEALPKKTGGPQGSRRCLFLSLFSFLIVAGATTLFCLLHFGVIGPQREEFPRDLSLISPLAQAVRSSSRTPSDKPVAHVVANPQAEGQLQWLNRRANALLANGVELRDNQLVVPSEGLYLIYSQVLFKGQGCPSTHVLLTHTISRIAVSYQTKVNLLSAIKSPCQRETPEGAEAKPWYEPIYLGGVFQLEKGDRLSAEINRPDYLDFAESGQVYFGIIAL

On to `O=C(O)C=CC(F)(C(F)(F)F)C(F)(F)F`, for which the outcome in test [1], in [2], in [3], in [4], in test [5] and in test [6] was inactive. The outcome in test [7], in test [8], in test [9], in test [10] and in [11] was inactive.
As for `Cc1ccc2c(c1N)C(=O)c1ccccc1C2=O`, the result in test [1], in test [2], in [3], in test [5], in [7] and in test [8] was inactive. In addition, the AC50 is 0.144 µM (active) in [4], 20 µM (active) in test [6] and 1.43 µM (active) in test [9].
Take `CCOP(=S)(S)OCC`: the outcome in [1], in [3], in test [4], in test [5], in test [6] and in test [7] was inactive. In addition, the result in [8] and in [9] was inactive. In test [2], the half-maximal activity concentration (AC50) is 4.15 µM (active).
Take `O=C(O)C(F)(F)OC(F)(F)C(F)(F)OC(F)(F)C(=O)O`: the outcome in test [1], in test [2], in test [3], in [4], in test [5] and in test [6] was inactive. In addition, the outcome in test [7], in test [8], in test [9], in test [10] and in test [11] was inactive.
Regarding `COC(=O)C(F)(F)C(F)(F)OC(F)(C(F)(F)F)C(F)(F)OC(F)=C(F)F` (configuration not stated), the outcome in test [1], in test [2], in test [3], in test [4], in [5] and in test [6] was inactive. In addition, the outcome in test [7], in [8] and in test [9] was inactive.
Take `NC(=O)C(F)(F)C(F)(F)F`: the outcome in test [1], in test [2], in test [3], in test [4], in [5] and in test [6] was inactive. Moreover, the outcome in test [7], in test [8] and in [9] was inactive.
Regarding `N#Cc1cc([N+](=O)[O-])ccc1N`, the result in [1], in test [2], in test [3], in test [4], in [5] and in test [6] was inactive. The outcome in test [7], in test [8] and in test [9] was inactive.
Consider `CCOP(=S)(NC(C)C)Oc1ccccc1C(=O)OC(C)C` (configuration not stated), for which the result in test [1], in test [3], in test [5], in test [6], in test [7] and in [8] was inactive. Besides, the result in test [9] was inactive. Moreover, the figures for the concentration at half-maximal activity (AC50) in [2] and in test [4] were 14.2 µM (active) and 14.3 µM (active), respectively.
As for `CC(C)Nc1ccc(Nc2ccccc2)cc1`, the concentration at half-maximal activity (AC50) in test [1] was 2.89 µM (active); in [2], 2.73 µM (active); in [3], 2.3 µM (active); in [4] it was 4.22 µM (active); in [5], 3.17 µM (active); in test [6], 5 µM (active). Besides, the AC50 is 20 µM (active) in test [7], 26 µM (active) in test [8] and 20 µM (active) in test [9].
For the compound `OCC(F)(F)OC(F)(F)C(F)(F)OC(F)(F)CO`, the outcome in test [1], in test [2], in test [3], in [4], in [5] and in test [6] was inactive. The result in test [7], in [8] and in test [9] was inactive.
Consider `O=c1ssc(Cl)c1Cl`, for which the AC50 in [1] was 6.76 µM (active); in test [2] it was 3.62 µM (active); in [3] it was 6.31 µM (active); in [4] it was 6.42 µM (active); in test [5], 4.51 µM (active); in test [6], 8.17 µM (active). In addition, the concentration at half-maximal activity (AC50) is 6.69 µM (active) in test [7], 7.5 µM (active) in test [8] and 9.69 µM (active) in [9].
On to `CCOP(=S)(OCC)SCSc1ccc(Cl)cc1`, for which the result in [1], in test [3], in [4], in test [5], in test [6] and in [7] was inactive. Also, the outcome in test [8] and in test [9] was inactive. In test [2], the AC50 was 20 µM (active).

The term AC50 denotes the concentration giving half of the maximal activity seen.

These data come from PubChem BioAssay (EPA / NIEHS).
